Drawing on PubChem BioAssay AID1852 (Sanford-Burnham Center for Chemical Genomics, 2009), this text covers inhibition for 63 compounds.

The campaign covered roughly 2,500 compounds. About 1,100 (44%) were called active. The set was probably picked from earlier hits. The list shows a part of the results. Unmarked numbers belong to inactive results.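 How the source made its calls: active means inhibition above 50% at 4 µM in the single-point screen; inactive means inhibition of 50% or less.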

This test can be described thus: blockers of TNF-a NF-kB luciferase induction – cell-based, HEK293T NF-kB-Luc, luminescence, selectivity assay for NOD1/NOD2 signaling inhibitor project, primary screen (AID 1852). Particulars: TNF-a induced, 14 h, at 4 µM, hits give high values.
`CCc1nc2ccccc2c(C(=O)OCC(=O)Nc2cccc(S(=O)(=O)N3CCOCC3)c2)c1C`: the inhibition is -0.6%.

Consider `CC(=O)N(c1ccccc1Cl)S(=O)(=O)c1ccc(Cl)cc1`, for which the inhibition is 9.8%.

As for `COc1ccc2[nH]c(=O)c3c(c2c1)OC(C)(C)C=C3`, the inhibition was 74.7% (active).

With `Cc1nc(N2CCC(C(N)=O)CC2)c2c(-c3cccs3)csc2n1`, the inhibition was 57.4% (active).

`COc1cc(/C=C2/CCc3ccccc3C2=O)cc(OC)c1OC`: the inhibition is -23.8%.

With `O=C(Nc1ccc(F)cc1)c1nc(S(=O)(=O)Cc2ccccc2)ncc1Cl`, the inhibition was 60.6% (active).

Turning to `COc1cccc2sc(Nc3nc(-c4ccccn4)cs3)nc12`, the inhibition was 102% (active).

For `C/C(=N\NC(=O)c1ccc(CN2CCc3ccccc3C2)cc1)c1ccccc1O`, the inhibition was 77.8% (active).

In the case of `CCOc1ccc(-c2csc(/C(C#N)=C\c3ccc(O)c([N+](=O)[O-])c3)n2)cc1`, the inhibition is 0.4%.

As to `COc1ccc(C(C)=O)cc1COC(=O)c1cc2ccccc2cc1O`, the inhibition was 12.5%.

For `CC(C)(C)c1ccc(C(=O)N2CCCCCC2=O)cc1`, the inhibition is 69.6% (active).

`CCc1ccccc1OCC(=O)Nc1nc(-c2cccnc2)cs1`: the inhibition is 15.7%.

Turning to `CN(C(=O)COc1ccccc1C(=O)NCCOc1ccccc1)c1ccccc1`, the inhibition is 17.7%.

`COc1cc(/C=C/C(=O)c2ccc(NS(=O)(=O)c3ccc(C)cc3)cc2)cc(OC)c1O`: the inhibition is 78.9% (active).

For `CCc1c(C)sc2nc(C(C)C)nc(SCC(=O)N3CCc4ccccc4C3)c12`, the inhibition is 53.6% (active).

In the case of `O=S(=O)(c1ccc(Cl)cc1)c1snnc1-c1ccccc1`, the inhibition is 44.1%.

`CCOC(=O)c1sc(N2C(=O)C(O)=C(C(=O)c3ccco3)C2c2ccco2)nc1C` (stereo not drawn): the inhibition was 76.1% (active).

For the compound `CCN(CC)S(=O)(=O)c1ccc(C(=O)Nc2ccc(Cc3ccncc3)cc2)cc1`, the inhibition is 63% (active).

As to `CCN1CCN(Cc2ccc(NC(=O)c3ccc(C)c(NC(=O)C(=O)c4c[nH]c5ccccc45)c3)cc2C(F)(F)F)CC1`, the inhibition was 26.4%.

On to `CCOc1cc(/C=C(/C#N)c2ccc(Cl)cc2)cc(Cl)c1OCC(=O)O`, for which the inhibition was 90.7% (active).

On to `N#C/C(=C(/O)COC(=O)COc1ccc(Cl)cc1)c1nc2ccccc2[nH]1`, for which the inhibition is 108% (active).

Take `Cc1cccc(N2CCN(C(=O)Cc3cn(C)c4ccccc34)CC2)c1C`: the inhibition is -31.6%.

Regarding `COc1ccccc1-c1nnc(Nc2nc3c(OC)cccc3s2)o1`, the inhibition was 27.9%.

As to `O=C(N/N=C/c1cn(-c2ccccc2)nc1-c1cc2ccccc2o1)c1c[nH]c2ccccc12`, the inhibition is -224%.

Consider `CN1CCN(Cc2nc(Cc3cccc(F)c3)no2)CC1c1ccccc1` (stereo not drawn), for which the inhibition is 3.2%.

On to `CC1CC(C)CN(C(=O)/C=C/c2ccc([N+](=O)[O-])s2)C1` (stereo not drawn), for which the inhibition was 60.4% (active).

For the compound `COc1cccc(/C=C/c2ccc3ccccc3n2)c1OC(C)=O`, the inhibition is -25.7%.

As for `O=C(N/N=C\c1ccc([N+](=O)[O-])s1)C1COc2ccccc2O1` (stereo not drawn), the inhibition was 17.5%.

Regarding `O=C(CCl)N1N=C(c2ccco2)CC1c1cccs1` (stereo not drawn), the inhibition was 56% (active).

Turning to `COc1ccc(/C=N/NS(=O)(=O)c2ccc(F)cc2)cc1COc1cc(F)ccc1[N+](=O)[O-]`, the inhibition is 12.7%.

For the compound `COc1ccc(/C=C/C(=O)c2c(C)cc(C)[nH]c2=O)c2ccccc12`, the inhibition was 20.8%.

As for `CCOc1ccccc1C(=O)N1CCN(C(c2ccccc2)c2ccccc2)CC1`, the inhibition is 22.1%.

In the case of `Oc1c(Cl)cc(Cl)c2cccnc12`, the inhibition is 102% (active).

Regarding `C=CCn1c(C)cc(C(=O)COc2ccc(C)nc2[N+](=O)[O-])c1C`, the inhibition is 30%.

As to `Cc1ccc(-n2nc3c(=O)n(C(C)C(=O)NCCC4=CCCCC4)nc(C)c3c2C)cc1` (stereo not drawn), the inhibition was 54.3% (active).

For `COc1ccc(-n2cc(C#N)c(=O)[nH]c2=O)cc1`, the inhibition was 47.1%.

`COc1ccc(C(=O)NC2CCCc3c2cnn3-c2ccccc2F)o1` (stereo not drawn): the inhibition was -21.5%.

`COc1ccccc1/C=C/C(=O)c1c2c(c(C)[nH]c1=O)CCCC2`: the inhibition is 80.6% (active).

On to `COc1cccc(OCCn2cc(C(C)=O)c3ccccc32)c1`, for which the inhibition was 26.8%.

As for `Cc1ccc(Nc2c([N+](=O)[O-])c(=O)oc3ccccc23)cc1C`, the inhibition is 6.4%.

Take `CCCc1ccc(-c2c(C)sc(NC(=O)c3ccnn3C)c2C#N)cc1`: the inhibition was 86.3% (active).

For `O=C(Nc1ccc(S(=O)(=O)N2CCOCC2)cc1)c1ccc(CN2CCc3ccccc3C2)cc1`, the inhibition was 65.5% (active).

With `Cc1cc(C(=O)COc2cccnc2[N+](=O)[O-])c(C)n1-c1ccccc1F`, the inhibition was 38.6%.

With `CCOC(=O)c1sc(NC(=O)CSc2nc3c(cc2C#N)CCCCCC3)c(C#N)c1C`, the inhibition was 52.1% (active).

In the case of `COc1ccc(Br)cc1/C=C/C(=O)c1ccc(NC(C)=O)cc1`, the inhibition is 94.8% (active).

As for `Cc1cc(C)c(C#N)c(SCc2nnc(-c3ccccc3)o2)n1`, the inhibition is 0%.

Consider `Oc1c(CN2CCN(c3ccccn3)CC2)cc(Cl)c2cccnc12`, for which the inhibition is 20.4%.

Take `O=C(Nc1nc2ccccc2n1Cc1ccc(Cl)cc1)c1ccco1`: the inhibition is 41.5%.

Take `O=C(Nc1nnc(-c2ccco2)o1)c1ccc2ccccc2c1`: the inhibition is 77.9% (active).

Turning to `O=C(NCCc1ccccc1)c1ccc2c(c1)OCO2`, the inhibition is -77.5%.

Take `O=C(Nc1ccc(N2CCN(c3ncccc3C(F)(F)F)CC2)nc1)c1cccs1`: the inhibition is 64.1% (active).

As for `Nc1ncnc(N2CCc3ccccc32)c1[N+](=O)[O-]`, the inhibition is 99.8% (active).

In the case of `CC(CN1CCOCC1)OC(=O)Cc1ccc(Cl)cc1` (stereo not drawn), the inhibition was 12.4%.

For the compound `O=C(CCl)Nc1ccccc1Sc1ccc(Cl)cc1`, the inhibition is 33.5%.

Regarding `COc1ccc(C(C(=O)NC2CCCCC2)N(C(=O)CCl)c2cccc(Cl)c2)cc1` (stereo not drawn), the inhibition was 60.8% (active).

Regarding `CC(=O)N1CC(C)Sc2ccc(S(=O)(=O)NCCc3ccc(C)cc3)cc21` (stereo not drawn), the inhibition was 44.7%.

With `CCOC(=O)c1c(NC(=S)NCCc2ccccc2)sc2c1CC(C(C)C)OC2` (stereo not drawn), the inhibition was 82.3% (active).

With `COc1ccc(C(=O)NC(=C(Cl)Cl)S(=O)(=O)c2ccc(C)cc2)cc1`, the inhibition is -46.2%.

`CCOc1ccc(-c2nnc(NC(=O)c3ccc(OCC(C)C)c(OC)c3)o2)cc1`: the inhibition is 105% (active).

`COc1cccc(NS(=O)(=O)c2ccc(Br)s2)c1`: the inhibition was -23.8%.

Take `N#C/C(=N\Nc1cccc(C(F)(F)F)c1)C(=O)c1csc(-c2cccnc2)n1`: the inhibition was 80.5% (active).

As for `CCOc1ccc(Nc2ncnc3ccc([N+](=O)[O-])cc23)cc1`, the inhibition is 63.8% (active).

Turning to `COc1cc(/C=C2\SC(=N)N(c3ccc(F)cc3)C2=O)ccc1O`, the inhibition was 51.1% (active).

For orientation: inhibition means the change of the read-out against control, counted positive when it falls.
